Screening data: PubChem, National Center for Advancing Translational Sciences (NCATS)
SARS PLpro yeast – qHTS of Yeast-based Assay for SARS-CoV PLP; S. cerevisiae expressing SARS-CoV PLpro, growth rescue; Potency, µM (titrated, usually from 32.9 µM), for the others: top-dose activity, positive = growth rescue, usual class: activators; 0.19% of 330,000 active; AID 485353, 2010; calls by dose curve; further: potency means the concentration at half of the fitted maximal effect; 0% is about no effect; nearly all actives have a fitted effect of over 55% in size
HCMV inh – qHTS Assay for inhibitors of the human cytomegalovirus (HCMV); HFF cells, HCMV-luciferase reporter, 72 h; stronger effect = lower value; activity change, negative = inhibition, % at 57.5 µM; 4.5% of 410,000 active; in the data active means activity change below about -60%; inconclusive means no clear call, values can overlap the other calls; inactive means above about -39%; further: on the % scale 0 is the no-effect control and ±100 the full control effect
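HFF cells seeded 16 h at 37C, treated with compounds, infected with luciferase-reporter HCMV at MOI 1 PFU/cell; luciferase read at 72 h post infection, normalized to buffer-only and Salinomycin controls.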
MARV entry inh – qHTS for inhibitors of binding or entry into cells for Marburg Virus; Marburg virus pseudotyped entry inhibition, cell reporter; Potency, µM (highest dose often 37.8 µM), for the others: at the highest dose activity change, negative = inhibition, most hits filed as inhibitors; 1.8% of 300,000 active; AID 540276, 2011; calls by dose curve; tested in HEK293 cells; further: potency means the concentration at half of the fitted maximal effect; on the % scale 0 is the no-effect control and ±100 the full control effect
FMDV antiviral – High Throughput Screening for Foot and Mouth Disease Virus Antivirals. AID 1159524, 2015. FMDV antiviral cell-based qHTS. Potency, µM (titrated, usually from 57.9 µM), for the others: top-dose activity change, negative = inhibition, actives largely listed as inhibitors. 1.2% of 410,000 active; calls by dose curve; tested in HEK293T cells; further: read-out not given here; potency means the concentration at half of the fitted maximal effect; on the % scale 0 is the no-effect control and ±100 the full control effect; nearly all actives have a fitted effect of over 45% in size
LASV entry inh – qHTS for Inhibitors of binding or entry into cells for Lassa Virus | Lassa virus pseudotype entry inhibition, cell reporter | AID 540256, 2011 | 1.2% of 300,000 active | Potency, µM (series often up to 37.9 µM), for the others: at the highest dose activity change, negative = inhibition, hits mostly inhibitors; calls by dose curve; tested in HEK293 cells; further: potency means the concentration at half of the fitted maximal effect; on the % scale 0 is the no-effect control and ±100 the full control effect; nearly all actives have a fitted effect of over 50% in size
HCV inh – qHTS Assay for Inhibitors of Hepatitis C Virus (HCV) | Huh7.5.1 HCVcc-Cre infection, luciferase reporter, 44 h | AID 651820, 2012 | Potency, µM (titrated, usually from 41.8 µM), for the others: top-dose activity change, negative = inhibition, hits mostly inhibitors | 3.4% of 340,000 active; active means well fitted inhibition curve with a large enough effect; inconclusive means small, poorly fitted or top-dose-only effect, or another doubt; inactive means no such curve, though single readings can be large or run the other way; further: potency means the concentration at half of the fitted maximal effect; on the % scale 0 is the no-effect control and ±100 the full control effect
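1,000 cells/well; 4 h culture; + compound; + HCVcc-Cre (~0.5 moi); 44 h; luciferase substrate, RT 15 min; read 15 sec.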
Starred values were filed as active, the others as inactive; ? = inconclusive; / = no result shown; ! = not confirmed by another sample; [ ] = dose if it differs, or a comment. In the library only some 8% were active in any assay of this set; here they are far more common.

SMILES	SARS PLpro yeast	HCMV inh	MARV entry inh	FMDV antiviral	LASV entry inh	HCV inh
CCN(CC)c1ccc(NC(=O)Cn2cc3c(n2)CCCC3)c(C)c1	/	-29	-6%[46.1 µM]	-20%	-18%[46.1 µM]	/
COc1cc(NC(=O)CC2C(=O)N(c3ccc(Cl)cc3)C(=O)N2Cc2cccs2)cc(OC)c1 (centres undefined)	/	-29	/	-18%	?	/
CN(C)c1ccc(CNC(=O)c2ccc(NC(=O)N3CCCCc4ccccc43)cc2)cc1	/	15	/	-21%	8%[46.1 µM]	/
C[C@@H](NCCCc1cccc(C(F)(F)F)c1)c1cccc2ccccc12	/	-6	/	/	/	/
CCOC(=O)C1CCN(C(=O)C(C)N(c2ccc(Oc3ccccc3)cc2)S(C)(=O)=O)CC1 (centres undefined)	-1%	5	/	?	/	10µM*
CC(=O)Nc1sc(N/N=C\c2ccccc2Cl)nc1-c1cccs1	14%	-83*	-16%	20%	0%	-18%
CC(=O)c1ccc(Nc2nc(-c3sc(C)nc3C)cs2)cc1	/	-29	/	25µM*	/	/
Cc1ccccc1C(=O)Nc1ccccc1OCc1cc(=O)n2ccccc2n1	/	-11	/	-7%	?	/
O=C(Nc1cccc2ncccc12)c1ccc(OCc2ccccc2)cc1	13%	?	/	?	/	16µM*
COc1cc2c(c(OC)c1OC)-c1ccc(NCc3ccccc3)c(=O)cc1C(NC(C)=O)CC2 (centres undefined)	/	-80*	/	-25%	/	/
CCN1C(=O)C2(c3ccccc31)c1c(oc3ccc(C)cc3c1=O)C(=O)N2CCCOC(C)C (centres undefined)	/	-15	0%[46.1 µM]	17%	-6%[46.1 µM]	/
Cc1cc(C)c2sc(N(CCCN(C)C)C(=O)c3ccc(Br)s3)nc2c1	-13%	-39	/	?	/	13µM*
CC(=O)N1CCc2cc(Br)cc(S(=O)(=O)N3CCC(C(=O)Nc4cccc(C)c4C)CC3)c21	/	-14	4%[46.1 µM]	0%	16%[46.1 µM]	/
COc1ccccc1N1CCN(CCCCN2C(=O)CCC2=O)CC1	/	/	/	1%	/	/
Oc1ccc[n+](CCCCC[n+]2cccc(O)c2)c1	0%	-13	1%	-14%	/	10%
O=C(NC1CCCCC1)C(c1ccccc1)N(Cc1ccc2c(c1)OCO2)C(=O)c1cnsn1 (centres undefined)	-4%	-36	11µM*	8%	?	4%
N#CC(=C1CCCC1)c1nc(-c2ccccc2O)cs1	-9%	/	?	13%	10µM*	?
O=C(CCCN1C(=O)/C(=C/c2cccs2)SC1=S)Nc1ccccc1O	1%	-91*	?	-2%	-17%	?
COc1ccc(CNC(C)C23CC4CC(CC(C4)C2)C3)c(OC)c1OC (centres undefined)	-1%	-61*	/	-21%	/	?
CCOc1ccc(C2C(C(=O)Nc3ccc(C)cc3C)=C(C)Nc3c(C(=O)Nc4ccc(C)cc4)cnn32)cc1OC (centres undefined)	/	-12	/	-11%	11%[46.1 µM]	/
COc1cc(NC(=O)c2cnc(N)o2)cc(C(=O)Nc2cccc(C(F)(F)F)c2)c1	-4%	?	/	18µM*	/	?
O=C(NCCCN1CCOCC1)c1ccc2c(c1)N(Cc1c(F)cccc1Cl)C(=O)c1ccccc1S2	1%	0	/	?	/	?
Cc1nc2cc(NC(=O)[C@@H]3C[C@@H](Sc4ccccn4)CN3Cc3cccc(F)c3)ccc2s1	/	/	/	5%	/	/
COCCNCCCOc1ccc(Cl)cc1Br	0%	-18	/	-18%	/	-1%
CCOC(=O)c1c(NC(=O)C(C)Sc2cn(CCNC(=O)c3c(F)cccc3F)c3ccccc23)sc2c1CCC2 (centres undefined)	/	-15	7.9µM*	-13%	-17%[46.1 µM]	/
SMILES	SARS PLpro yeast	HCMV inh	MARV entry inh	FMDV antiviral	LASV entry inh	HCV inh
COc1ccc(C(=O)/C=C/NCc2ccc(C)cc2)cc1	/	-61*	-3%	13%	?	-28%
Cn1c(SCCCC(=O)c2ccc(F)cc2)nnc1-c1ccncc1	3%	-33	3%	?	7%	-23%
CN(c1ccccc1)P(=O)(N(C)c1ccccc1)N(C)c1ccccc1	-2%	-86*	/	-29%	/	-13%
C=C1CCN(c2ccc(C(=O)NCc3ccccc3)cc2[N+](=O)[O-])CC1	-13%	-37	/	-5%	/	-14%
CCCCC(=O)N(C)c1c(CC)nc2c(OCCC3CCCCC3)cccn12	/	-98*	/	?	/	/
CCOc1ccc(CCNC(=O)C2CCC(CNS(=O)(=O)c3ccc(Cl)cc3)CC2)cc1OCC (centres undefined)	/	5	/	-8%	1%[46.1 µM]	/
CC(C)(C)[Si](C)(C)OCc1ccc(-c2c3c(cc4ccc(Cl)cc24)CCC3=O)cc1	/	1	/	/	/	/
Cn1c(=O)c2c(nc(Br)n2Cc2ccc3ccccc3c2)n(C)c1=O	10%	-14	-19%	14µM*	-18%	?
CNC(=O)COC(=O)c1ccccc1C(=O)c1ccc(Cl)c([N+](=O)[O-])c1	0%	-100*	/	?	/	?
COc1ccc(CNC(=O)c2cn(Cc3ccc(OC(C)=O)cc3)c(=O)s2)cc1	/	7	/	-8%	/	/
Cc1cc(C)c2c(ccc3cccc[n+]32)c1	/	?	?	?	-19%	1µM*
CN1CCN(C(=O)C2CCN(S(=O)(=O)c3ccc4c(c3)oc(=O)n4C)CC2)CC1	4%	56	0%	-26%	5%	8%
O=c1c2cc(N3CCOCC3)ccc2[nH]c(=S)n1Cc1ccc(Cl)cc1	-5%	-87*	4%	2%	?	?
O=c1/c(=C/c2ccccn2)sc2nc3ccccc3n12	-3%	69	?	10µM*	-10%	0%
O=C(Nc1ccccc1)Nc1ccc2snnc2c1	-76%	11	?	20%	10%	11µM*
O=C(O)c1cn(-c2ccc(F)cc2)c2cc(Cl)c(F)cc2c1=O	-7%	-61*	1%[46.1 µM]	-12%	-1%[46.1 µM]	0%
COc1ccccc1/C=C/C=N/NC(=O)c1cc(-c2ccc(C)o2)[nH]n1	1%	?	?	-6%	?	10µM*
O=C1/C(=C/c2ccc([N+](=O)[O-])cc2)C=C(c2ccccc2)N1c1ccc(O)cc1	-8%	-83*	-29%	?	?	?
Cc1ccc(NC(=O)c2cc(CN3CCOCC3)on2)cc1Cl	/	18	/	38%	?	/
CCC1CN(C(=O)Nc2ccc(Br)cc2F)c2ccccc2S1 (centres undefined)	/	?	/	-3%	8%[46.1 µM]	/
